Screening data from PubChem BioAssay.
Dicer processing: inhibitors of Dicer pre-microRNA processing, primary screen, biochemical, cat-ELCCA, chemiluminescence. cat-ELCCA pre-miR-21 Dicer processing; hits give high values. z-score at 25 µM. 6% of 47,000 active; in the data active = z-score above about 3, passing the limit was not always enough;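 also: plate controls were vehicle for no effect and no enzyme for full effect; higher signal means more uncleaved substrate so more Dicer inhibition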
The depositor's hits bear a star. The entries come from a sample that favours hits as a whole.

For Cc1nc2ccccc2n1Cc1nc2ccccc2n1C the results were Dicer processing 1.1.
CC1=C(C(=O)OC2CCCCC2)C(c2coc3ccc(C)cc3c2=O)C2=C(CC(C)(C)CC2=O)N1 (stereo unspecified) was read as Dicer processing 1.1.
O=C(N/C=C/c1ccsc1)Nc1ccc(F)cc1 was read as Dicer processing 2.2.
Cc1ccnc(NC(c2ccc(C)s2)c2ccc3cccnc3c2O)c1 (stereo unspecified) was read as Dicer processing 0.85.
CCOc1c(C)nc(C)c(OCC)c1-c1cccc([N+](=O)[O-])c1 was read as Dicer processing -1.7.
`COc1ccc(C2CC(=O)C3=C(C2)Nc2ccccc2NC3c2cccc3ccccc23)cc1` (stereo unspecified) gave Dicer processing -1.4.
Cc1cccc(NC(=O)c2ccc(Cl)cc2)n1 was read as Dicer processing 3.1*.
For O=C(CSc1nccc(-c2cccs2)n1)Nc1ccccc1 the results were Dicer processing -0.43.
Screening CCOC(=O)c1cnc2c(c(C)nn2C)c1Oc1ccc(F)cc1 returned Dicer processing -0.05.
`CN(C)C(=O)C(=O)c1c(-c2ccccc2)[nH]c2ccc(Cl)cc12` gave Dicer processing 0.89.
Screening Fc1ccc(-c2cn3cc(Cc4ccc(Br)cc4)sc3n2)cc1 returned Dicer processing 3.4*.
COCCOC(=O)C1=C(C)NC2=C(C(=O)CC(c3cccs3)C2)C1c1ccc(O)cc1 (stereo unspecified) was read as Dicer processing 3*.
`Cc1ccc(S(=O)(=O)Nc2nc3cc(C)c(C)cc3s2)cc1` gave Dicer processing -1.5.
`O=C(NCCCCCCNC(=O)NCc1ccccc1)NCc1ccccc1` gave Dicer processing -0.41.
`NNC(=S)Nc1ccccc1Cl` gave Dicer processing 1.4.
CC(C)c1nc2c(c3c1[nH]c1ccccc13)C(=O)CC(C)(C)C2 was read as Dicer processing -0.28.
`Cc1cc(NC(=O)CC2(CC(=O)O)CCCC2)n(C)n1` gave Dicer processing 3.4*.
CCOC(=O)CCCCCN1C(=O)c2cccc3cccc(c23)C1=O was read as Dicer processing -0.47.
For Cc1ccc(Nc2ncnc3ccccc23)c(C)c1 the results were Dicer processing -0.49.
Screening O=C(Nc1ccccc1)Nc1ccc2ncccc2c1 returned Dicer processing -0.97.
c1ccc(Cc2cn3cc(-c4ccccc4)nc3s2)cc1 was read as Dicer processing -0.47.
For Cc1ccccc1/C=N/N=C/c1ccccc1C the results were Dicer processing 1.2.
CCOC(=O)NC(Nc1ccc(C)c(C)c1)(C(=O)OCC)C(F)(F)F (stereo unspecified) was read as Dicer processing 1.6.
For CC1CCCN(S(=O)(=O)c2cccc(-c3cn4ccccc4n3)c2)C1 (stereo unspecified) the results were Dicer processing -0.62.
CN1CC=C(/C=C/c2ccccc2)CC1 was read as Dicer processing 3.8*.
For CCc1c(O)c(C(C)=O)c(=O)n(-c2ccccc2)c1-c1ccccc1 the results were Dicer processing -0.16.
CCOc1cc(C(Nc2cc(C)ccn2)c2ccc3cccnc3c2O)ccc1O (stereo unspecified) was read as Dicer processing 14*.
Screening CC1(C)CC(=O)C2=C(C1)Nc1ccc3ccccc3c1C2c1ccc2c(c1)OCO2 (stereo unspecified) returned Dicer processing -0.4.
Screening Cc1ccc2nc(Cc3ccc(N)cc3)[nH]c2c1 returned Dicer processing 2.7.
`CC1=N/C(=C/c2ccc(C)c(C)c2)C(=O)O1` gave Dicer processing -0.91.
`Cc1ccc(Br)cc1[N+](=O)[O-]` gave Dicer processing -1.1.
`Cc1onc(-c2ccccc2)c1CNC(=O)c1c(-c2ccccc2)noc1C` gave Dicer processing -0.08.
For Cc1c(Cl)cccc1NC(=S)N1C(C)CCCC1C (stereo unspecified) the results were Dicer processing -0.76.
For COc1ccc(C(C#N)=C(SC)SC)cc1 the results were Dicer processing -0.8.
Screening CCS(=O)(=O)N1CCN(Cc2c[nH]c3ccccc23)CC1 returned Dicer processing 3.5*.
Screening O=C(O)c1cc2ccc3ccccc3c2s1 returned Dicer processing 4.1*.
`O=C1c2ccccc2S(=O)(=O)N1Cc1cccc2ccccc12` gave Dicer processing -0.65.
Screening O=C(NCc1ccco1)C1CC(c2ccc(Cl)cc2)=NO1 (stereo unspecified) returned Dicer processing 1.6.
Cc1ccc(NC(=S)N2CCC(Nc3nccc(C(F)(F)F)n3)CC2)c(C)c1 was read as Dicer processing -0.67.
Screening CCCCCCOc1ccc(OC(=O)c2ccncc2)cc1 returned Dicer processing 8.9*.
Screening CCN(CC)CC(=O)N1c2ccccc2Sc2ccccc21 returned Dicer processing 1.6.
CC(=O)Nc1nc([N+](=O)[O-])n(-c2ccccc2)n1 was read as Dicer processing 0.38.
Screening O=C(c1cccc([N+](=O)[O-])c1)N1c2ccccc2Sc2ccccc21 returned Dicer processing -0.55.
COC(=O)c1sccc1-c1ccc(CN2CCN(c3ccccc3)CC2)o1 was read as Dicer processing -0.35.
For O=C(O)c1cc(-c2ccccc2Br)nc2cc(C(F)(F)F)cc(C(F)(F)F)c12 the results were Dicer processing -2.4.
Screening Cc1ccc(Cl)c(Nc2ccccc2C(=O)O)c1Cl returned Dicer processing -0.38.
`COc1ccc(OC)c(C2C(C(=O)OC(C)C)=C(C)NC3=C2C(=O)CCC3)c1` (stereo unspecified) gave Dicer processing -0.27.
CCOC(=O)N/N=C(\CN1C(=O)c2ccccc2C1=O)c1ccc(OC)cc1 was read as Dicer processing 2.2.
For CCCc1nnc(NC(CC)OC(=O)c2cc(C)nc3ccccc23)s1 (stereo unspecified) the results were Dicer processing 3.1*.
Screening C=CCN1C(=O)C2(/C(=C(/O)c3ccc(F)cc3)C(=O)C(=O)N2CCCOC)c2ccccc21 (stereo unspecified) returned Dicer processing -0.04.
CCSC1=C(C#N)C(=O)NC(c2ccc(OC)c(OC)c2)S1 (stereo unspecified) was read as Dicer processing 0.5.
Screening O=C(Nc1ccc(Cl)cc1)Nc1cc(Cl)sc1Cl returned Dicer processing 4.7*.
Screening S=c1[nH]nc(CSc2nc(-c3ccccc3)cn2-c2ccccc2)n1-c1ccccc1 returned Dicer processing 0.02.
For Cc1noc(/C=C/c2cc(C)n(-c3ccc(C(=O)O)cc3)c2C)c1[N+](=O)[O-] the results were Dicer processing 1.4.
`Fc1cccc(NC(=S)NNc2ccccc2)c1` gave Dicer processing 5.9*.
COc1cc(C(Nc2cc(C)ccn2)c2ccc3cccnc3c2O)ccc1O (stereo unspecified) was read as Dicer processing 11*.
Screening C#CCSc1nc(O)c(CCCC)c(=O)[nH]1 returned Dicer processing -1.
CC(C)(CC(=O)O)CC(=O)Nc1ccc2c(c1)C(=O)OC2 was read as Dicer processing 2.2.
Screening O=[N+]([O-])c1cc(C(F)(F)F)ccc1Oc1ccc(-c2ncon2)cc1 returned Dicer processing -0.49.
